# Data published in PubChem BioAssay AID624417 (National Center for Advancing Translational Sciences (NCATS), 2012).
# The campaign covered roughly 410,000 compounds. About 6,400 (1.6%) were called active. Roughly 20% stayed inconclusive and do not appear here. The call rests on the fitted dose curve; in most records, active means well fitted inhibition curve with a large enough effect; inconclusive means small, poorly fitted or top-dose-only effect; inactive means no such curve, though single readings can be large or run the other way. What follows is part of a selection rich in actives, with near analogues and random picks from the rest.
# Target: Glucagon-like peptide 1 receptor (Homo sapiens) (UniProt P43220)
# Assay: qHTS of GLP-1 Receptor Inverse Agonists (Inhibition Mode); further: nearly all actives have a fitted effect of over 55% in size
# Details: HEK293 GLP-1R CRE-luciferase, luminescence, 24 h, GLP-1R form is constitutively active; series mostly up to 38.3 µM; activity change, negative = inhibition: at the top concentration
# In short: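 HEK293 cells stably co-expressing a cAMP-responsive luciferase reporter and constitutively active GLP-1R were seeded, incubated 12 h, then exposed to compounds for 24 h at 37 C. Luminescence was read 12 min after detection reagent; inverse agonists lower signal.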
# On the % scale 0 is the no-effect control and ±100 the full control effect; potency means the concentration at half of the fitted maximal effect.
# Sequence of Glucagon-like peptide 1 receptor (Homo sapiens) (P43220 whole entry, looked up): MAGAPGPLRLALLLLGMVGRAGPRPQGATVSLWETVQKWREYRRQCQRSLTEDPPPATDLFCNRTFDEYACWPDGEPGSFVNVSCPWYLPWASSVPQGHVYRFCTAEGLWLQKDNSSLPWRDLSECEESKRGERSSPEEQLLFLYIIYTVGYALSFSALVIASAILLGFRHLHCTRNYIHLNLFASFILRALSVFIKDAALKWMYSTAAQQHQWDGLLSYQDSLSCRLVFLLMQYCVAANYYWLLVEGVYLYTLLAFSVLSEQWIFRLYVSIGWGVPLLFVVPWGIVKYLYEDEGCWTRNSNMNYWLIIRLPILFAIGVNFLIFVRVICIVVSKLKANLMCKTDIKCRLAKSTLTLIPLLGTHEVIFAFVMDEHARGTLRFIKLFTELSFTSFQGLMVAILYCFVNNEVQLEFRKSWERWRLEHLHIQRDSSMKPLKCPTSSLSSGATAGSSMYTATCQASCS
SMILES,"activity change, negative = inhibition",Potency
Fc1ccccc1COc1cccc2cccnc12,-24% (inactive),–
CC(=O)N1C[C@@H](CO)[C@@H](N(C)C(=O)c2ccco2)C[C@H]1c1ccccc1,17.5% (inactive),–
CCOC(=O)N(C)c1c(CC)nc2c(OCc3ccccc3C(=O)OC)cccn12,13.9% (inactive),–
CCOc1ccc(CNC(=O)C2CCN(c3nnc(-n4cccc4CNc4ccc(C)cc4)s3)CC2)cc1OC,-7.98% (inactive),–
Cc1cc(Nc2ccc(C)c(C)c2)n2ncnc2n1,11.7% (inactive),–
COc1ccc(C2CC(c3ccc(C)cc3)Nc3ncnn32)cc1 (centres undefined),5.72% (inactive),–
COCCNC(=O)c1ccccc1-c1nc(-c2ccccc2Cl)no1,-3.04% (inactive),–
CC(C)CCC(=O)Nc1cc(S(=O)(=O)N2CCOCC2)ccc1N1CCCC1,8.82% (inactive),–
Cc1cc2oc(C(=O)N(Cc3ccc(Cl)cc3)Cc3ccco3)c(C)c2cc1Cl,6.07% (inactive),–
CCOc1ccccc1C1CC(c2ccccc2)Nc2nc(N)nn21 (centres undefined),4.9% (inactive),–
CN(Cc1ccccc1)C(=O)[C@@H]1CCCN1C(=O)[C@@H]1CCCN1C(=O)c1c(F)cccc1F,11.3% (inactive),–
OC[C@@H]1CN(Cc2ccc(F)cc2)C[C@H](n2cnc3c(NC4CCCC4)ncnc32)O1,5.41% (inactive),–
CCCN(CC(=O)Nc1ccccc1C)C(=O)c1ccc(OCC(=O)N2CCOCC2)c(OCC)c1,7.89% (inactive),–
CCc1cccc(NC(=S)N(CCN(C)C)C2CCN(C(C)C)CC2)c1,–,5.01 µM (active)
O=C(NCc1nnnn1-c1ccc(Cl)cc1)c1ccc([N+](=O)[O-])o1,12.3% (inactive),–
Cc1nc(NC(=O)C23CCC(C)(C(=O)O2)C3(C)C)sc1C (centres undefined),-14.9% (inactive),–
CCCCN(Cc1ccccc1)C(=O)C1CCN(Cc2sccc2C)CC1,–,7.08 µM (active)
COc1ccc(CN2C(=O)C(CC(=O)NCCCCc3ccccc3)CC(C(=O)N3CCOCC3)=C2C)cc1 (centres undefined),–,inactive
Cc1ccc(S(=O)(=O)NC(=O)Nc2nc(-c3ccc(F)c(F)c3)cs2)cc1,5.25% (inactive),–
CN1CCN(C(=O)c2ccc(-c3cc4nc(NCc5cccnc5)n(C)c(=O)c4s3)cc2)CC1,48.9% (inactive),–
Cc1cc2c(cc1C)N1C(=O)c3cc4ccccc4cc3NC(=O)C1C(=O)N2 (centres undefined),9.55% (inactive),–
O=C(CCc1ccccc1)NCc1ccc2c(c1)CCN2C(=O)c1ccccc1,2.5% (inactive),–
COC(=O)CNC(=O)c1cc(-c2ccncc2)nc2ccccc12,6.15% (inactive),–
Oc1ccc(/C=N/Nc2ccc(C(F)(F)F)cn2)cc1O,20.3% (inactive),–
O=C(COC(=O)c1ccc(S(=O)(=O)N2CCCCCC2)cc1)Nc1ccccc1C(F)(F)F,22% (inactive),–

SMILES,"activity change, negative = inhibition",Potency
CCCCCn1nnnc1C1c2ccccc2C(=O)N1Cc1ccco1 (centres undefined),15.6% (inactive),–
COc1ccc(S(=O)(=O)N(C)C[C@H]2OCc3cnnn3CCCC(=O)N([C@H](C)CO)C[C@H]2C)cc1,8.78% (inactive),–
CC1(C(=O)Nc2ccc3c(c2)OCCO3)CCN1C(=O)Cc1cc(F)ccc1F (centres undefined),18.6% (inactive),–
O=C(COc1ccc(Br)cc1)OCC(=O)c1ccc[nH]1,5.29% (inactive),–
Cc1cc(S(=O)(=O)Nc2ccc(C(=O)NCC(c3ccco3)N3CCCC3)cc2)ccc1F (centres undefined),-14.3% (inactive),–
CNC(=O)C[C@H]1C(=O)N(Cc2ccccc2)C[C@@H]1CSC,3.07% (inactive),–
CC1CCC2(CC1)N=C(c1ccccc1)C(=O)N2CC(=O)Nc1ccc(F)c(Cl)c1 (centres undefined),–,10 µM (active)
O=C(c1ccccc1)N1CCN(c2cc(-c3ccccc3)nc3cc(-c4cccc(Cl)c4)nn23)CC1,6.15% (inactive),–
N#CCSc1ccccc1NC(=O)CN1C(=O)NC(CCc2ccccc2)C1=O (centres undefined),4.84% (inactive),–
CS(=O)(=O)N1CCCCC1c1cc(C(=O)NCc2ccccc2)no1 (centres undefined),20.8% (inactive),–
OC(COc1ccc(Br)cc1)CN1CCCC1 (centres undefined),-28.2% (inactive),–
COc1ccc(C(=O)Nc2sc(C)c(C)c2CN2CCOCC2)cc1,6.13% (inactive),–
COc1cc2c(cc1OC)C(C(C)C)=NC(C)(C)C2,41.3% (inactive),–
CC(=O)Nc1ccc(-c2ccnc3c2CC(C(=O)NC(C)C)O3)cc1 (centres undefined),16.4% (inactive),–
CC(=O)NN=C(C)c1ccc(NC(=O)C2CC2)cc1,-13.4% (inactive),–
CN(C)CCCN(C(=O)c1ccc(S(=O)(=O)N2CCCCCC2)cc1)c1nc2ccc(Br)cc2s1,–,3.55 µM (active)
CCOC(=O)N1CCN(C(=O)c2ccc(S(=O)(=O)Nc3cccc(C(F)(F)F)c3)cc2)CC1,-8.41% (inactive),–
CCc1nc2ccc(C(=O)NC3CCN(Cc4ccccc4)CC3)cn2c1N(CC)CCOC,9.54% (inactive),–
CCOC(=O)C1(CCOc2ccccc2)CCN(C(=O)c2cncs2)CC1,9.36% (inactive),–
CCN(CC)C(=O)C1=C(C)N(Cc2ccc(F)cc2)C(=O)C(CC(=O)NC2CCCC2)C1 (centres undefined),1.9% (inactive),–
CCCCN(C=O)c1c(CC)nc2c(OCc3ccccc3C(=O)OC)cccn12,-20.9% (inactive),–
O=C(NCc1ccccn1)[C@@H]1CCCN1C(=O)[C@@H]1CCCN1C(=O)c1ccccc1,21% (inactive),–
Cc1cccc(NS(=O)(=O)c2ccc(C)c(C(N)=O)c2)c1,8.25% (inactive),–
C[C@@H]1CN([C@H](C)CO)C(=O)CCCn2nncc2CO[C@@H]1CN(C)C(=O)OCc1ccccc1,5.9% (inactive),–
O=C1CCC(CCC(=O)N2CCCC(C(=O)c3ccc(Cl)cc3)C2)=NN1 (centres undefined),16% (inactive),–

SMILES,"activity change, negative = inhibition",Potency
Cc1ccc(S(=O)(=O)N(CC(=O)Nc2cccnc2)c2ccc(Br)cc2)cc1,–,11.2 µM (active)
CC(C)n1cnc2c(Nc3cccc(Cl)c3)nc(N(CCO)CCCO)nc21,–,10 µM (active)
COc1cc(SC)ccc1C(=O)Nc1nc(C)cs1,–,1.12 µM (active)
Cc1c(C(=O)NCc2ccc(C#N)cc2)sc(=O)n1Cc1ccc(C(=O)N(C)C)cc1,10.9% (inactive),–
CCn1c(-c2cccnc2Cl)nc2cc(C)c(C)cc21,-15.5% (inactive),–
CCCNC(=O)c1cc(C2CCCCN2C(=O)OC)on1 (centres undefined),33.7% (inactive),–
CCOC(=O)/C(=N\Nc1cc(Cl)ccc1Cl)N1CCN(C)CC1,–,10 µM (active)
Cc1ccc(C(=O)NCCNS(=O)(=O)c2ccccc2)cc1,0.318% (inactive),–
CN(Cc1ccccc1)C(=O)COc1ccccc1,-4.89% (inactive),–
c1ccc(CCc2nc(-c3ccncc3)no2)cc1,2.26% (inactive),–
O=C(Nc1ccc(Cl)cc1)C1Cc2c(-c3ccc4c(c3)OCO4)ccnc2O1 (centres undefined),–,11.2 µM (active)
C=CC[C@@H](CC(=O)N[C@@H](CO)Cc1ccccc1)C(=O)N[C@H](COC(=O)[C@H](CC=C)CC(=O)OC(C)(C)C)Cc1ccccc1,18.1% (inactive),–
COc1cc2c(=O)n(C)c3ccccc3c2cc1OC,39.7% (inactive),–
CCc1noc(C)c1C(=O)Oc1ccc(N(C)S(=O)(=O)c2ccc(C)c(C)c2)cc1,–,12.6 µM (active)
CN1CCN(CCCNC(=O)c2cc3c(=O)oc4ccccc4c3s2)CC1,0.453% (inactive),–
CCN(CC)S(=O)(=O)c1ccc(Cl)c(C(=O)NC(C)C(c2cccs2)N2CCCC2)c1 (centres undefined),–,5.62 µM (active)
CCN(CC)CCNC(=O)Cn1cnc2sc(C)c(S(=O)(=O)N3CCOCC3)c2c1=O,-21.3% (inactive),–
O=C(OCCOc1ccccc1Cl)c1cc(S(=O)(=O)N2CCCCC2)ccc1N1CCOCC1,–,4.47 µM (active)
CN1CCN(C(=O)c2ccc(NC(=O)c3ccc(Br)o3)cc2)CC1,22.9% (inactive),–
COCCNC(=O)C1CCCN(Cc2ccccc2Cl)CC1 (centres undefined),5.05% (inactive),–
CCOC(=O)c1cc2sccc2n1Cc1ccc(C#N)cc1,0% (inactive),–
CCOC(=O)C1(C)CCCN(C(=O)c2ccc(N(C)C)cc2)C1 (centres undefined),1.99% (inactive),–
O=C(Nc1nnc(-c2ccc(F)cc2)s1)c1c(F)cccc1Cl,-21.4% (inactive),–
CCN(CC)CCCNC(=O)c1ccc2c(=O)n(Cc3ccc4c(c3)OCO4)c(=S)[nH]c2c1,-18.1% [at 7.66 µM] (inactive),–
O=C1CCNCCN1[C@H](CO)Cc1ccccc1,11.1% (inactive),–

SMILES,"activity change, negative = inhibition",Potency
Cc1cccc(S(=O)(=O)N(C)C[C@H]2OCc3cnnn3CCCC(=O)N([C@@H](C)CO)C[C@H]2C)c1,9.44% (inactive),–
CC1(C)C(C=C(Cl)Cl)C1C(=O)N(Cc1ccc(Cl)cc1)C1CCS(=O)(=O)C1 (centres undefined),–,8.91 µM (active)
CCc1cc(=O)oc2c(C)c(OCC(=O)NCCN3CCOCC3)ccc12,40.4% (inactive),–
CC1=C(C(=O)N2CCOCC2)CC(CC(=O)NCc2cccc3ccccc23)C(=O)N1CCC1=CCCCC1 (centres undefined),-26.4% (inactive),–
Cc1ccccc1C(OCC(O)CN1CCCCC1CCO)c1ccccc1 (centres undefined),–,10 µM (active)
COc1cc(C(O)c2nc(-c3cnn(C)c3)cs2)ccc1F (centres undefined),-19.5% (inactive),–
NS(=O)(=O)c1ccc(CCNC(=O)c2ccc(Cl)c(S(=O)(=O)N3CCCCCC3)c2)cc1,-24.7% (inactive),–
O=c1[nH]cnc2c1c(-c1ccccc1)cn2-c1ccc(F)cc1,-46.3% (inactive),–
CCOC(=O)C1CCc2nc3ccccc3c(=O)n21 (centres undefined),1.08% (inactive),–
COc1cccc(Nc2nc3ccccc3c3nncn23)c1,10.2% (inactive),–
COc1ccc(-c2sc3ccccc3c2-c2ccc(OCCN3CCOCC3)cc2)cc1,5.48% (inactive),–
COc1ccc(C(O)c2nc(-c3ccc(OC)nc3)cs2)cc1 (centres undefined),-6.1% (inactive),–
C=CCOC(=O)C1=C(C)NC(C)=C(C(=O)OCC=C)C1c1cccs1,–,10 µM (active)
C[C@H]1CN(c2ccc(Br)cc2)C(=O)[C@@H]1CC(=O)Nc1ccc(Br)cc1,-6.77% (inactive),–
CN1C[C@@H](CO)O[C@@H](n2cnc3c(N4CCN(CCO)CC4)ncnc32)C1,–,inactive
Cc1ccc(-n2cc3ccc([N+](=O)[O-])cc3n2)cc1,-54% (inactive),–
O=C(NCc1ccccc1)c1ccc(S(=O)(=O)Nc2cccc(C(F)(F)F)c2)cc1,–,10 µM (active)
CCc1nnc(NC(=O)c2ccco2)s1,16.5% (inactive),–
Cc1ccc2c(c1)N(C(=O)Nc1ccc(Br)cc1F)CCO2,3.59% (inactive),–
O=C(N=C1SC2CS(=O)(=O)CC2N1Cc1ccccc1)c1ccccc1 (centres undefined),0.0638% (inactive),–
CCN(CC)c1ncnc2c1ncn2[C@H]1CN(Cc2cccs2)C[C@@H](CO)O1,38.5% (inactive),–
CCOc1ccccc1-c1cc(C(=O)N2CCOCC2)c2ccccc2n1,-1.25% (inactive),–
COc1cccc(CC(=O)Nc2ccc(-c3csc(C)n3)cc2)c1,-12.6% (inactive),–
O=c1[nH]n(-c2ccc([N+](=O)[O-])cc2)c(=O)c2ccccc12,–,5.01 µM (active)
